This is a sample that favours compounds with a hit; in the whole collection about 2.2% have one here.
HSP90 inh: HSP90 inhibitors, primary screen, cell lysate, luminescence; Heat shock protein HSP 90 (rabbit reticulocyte lysate; luciferase refolding); Rabbit reticulocyte lysate, luciferase refolding luminescence, 3 h; inhibition, % at 5.6 µM; 290,000 tested, 0.91% active; AID 1789, 2009;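 active = inhibition above the screen-wide mean plus 3 SD, computed separately per campaign, cut at about 16% in these data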;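 also: inhibitors lower the luminescence because luciferase stays unfolded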
TROY NFkB inh: inhibitors of TROY-driven NF-kB signaling, primary screen, Q293 LMP1-TROYcd cells, NF-kB luciferase, uHTS; inhibition, % at 10 µM; 360,000 tested, 0.98% active; Q293 LMP1-TROYcd NF-kB luciferase reporter, 4 h;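 active = compounds whose plate-normalised and pattern-corrected inhibition of the luciferase reporter signal at the single screening dose is 50% or more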
LGR2 antag: inhibitors of bursicon-induced LGR2 CRE-luciferase signal, primary screen, cell-based, HEK293, CRE-luciferase reporter, bursicon stimulation. inhibition, % at 9.99 µM. 380,000 tested, 0.35% active. Drosophila bursicon receptor LGR2 (rickets). bursicon-stimulated, 4 h. AID 720647, 2013;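 active = drop in luminescence signal, shown as inhibition above about 50% in the replicate tests, limit read from the data, passing the limit was not always enough; inconclusive = probably only some replicates passing the limit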;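 also: agonist challenge used bursicon conditioned medium at about half maximal strength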
TWEAK-Fn14 inh: inhibitors of TWEAK-Fn14 signaling, primary screen, luciferase reporter cells, uHTS; TWEAK-stimulated Fn14 reporter cells, luciferase luminescence, 8 h; inhibition, % at 10 µM; 360,000 tested, 2% active; AID 1159606, 2016; in the data active = inhibition above about 50%
HSP90 confirm: HSP90 inhibitors, confirmation, cell lysate, luminescence | rabbit reticulocyte lysate, luciferase refolding luminescence, 3 h | 2,300 tested, 64% active | shares compounds with HSP90 inh | inhibition, % at 5.9 µM; in the data active = inhibition above about 18%
luciferase ctr: firefly luciferase inhibitors, HSP90 counter-screen, confirmation, artefact control for HSP90 inhibitor project, biochemical, luminescence, triplicate; inhibition, % at 5.9 µM; shares compounds with HSP90 inh; purified native firefly luciferase; 2,300 tested, 48% active;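 active = inhibition above the mean inhibition of all tested sample wells plus 3 SD, cut at about 10% in these data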
Target sequence (P08659 whole entry, looked up): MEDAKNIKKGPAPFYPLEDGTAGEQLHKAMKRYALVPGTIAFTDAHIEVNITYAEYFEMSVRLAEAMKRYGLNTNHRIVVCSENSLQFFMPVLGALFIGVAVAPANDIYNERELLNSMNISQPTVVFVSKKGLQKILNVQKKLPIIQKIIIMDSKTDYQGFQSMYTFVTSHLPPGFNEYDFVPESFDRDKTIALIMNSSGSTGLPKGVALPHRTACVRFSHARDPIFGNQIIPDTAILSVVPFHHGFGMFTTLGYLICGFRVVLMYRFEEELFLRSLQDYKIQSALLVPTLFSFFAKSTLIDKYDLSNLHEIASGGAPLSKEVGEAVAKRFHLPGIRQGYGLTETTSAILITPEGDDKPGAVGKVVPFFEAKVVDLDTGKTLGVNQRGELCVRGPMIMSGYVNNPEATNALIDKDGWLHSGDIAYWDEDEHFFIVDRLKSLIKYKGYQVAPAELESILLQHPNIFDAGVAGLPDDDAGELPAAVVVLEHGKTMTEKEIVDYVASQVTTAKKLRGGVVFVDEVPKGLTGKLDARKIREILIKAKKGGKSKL
Numbers stand for hits; . = inactive; ? = inconclusive; / = no result given.

SMILES	HSP90 inh	TROY NFkB inh	LGR2 antag	TWEAK-Fn14 inh	HSP90 confirm	luciferase ctr
CCN(CC)S(=O)(=O)c1ccc2oc(C(=O)NC3CC3)c(C)c2c1	.	.	.	.	/	/
COC(=O)c1cc(OC)c(OC)cc1NCC(=O)Nc1ccc(OC)c(OC)c1	.	.	.	.	/	/
O=c1oc2ccc(Br)cc2cc1-c1nc2ccccc2o1	.	.	.	.	/	/
CO[C@H]1CN(C)C(=O)c2cc(NS(=O)(=O)c3cn(C)cn3)ccc2OC[C@@H](C)N(CC2CC2)C[C@@H]1C	/	/	.	/	/	/
CCCSc1nc(SCC(=O)NCc2ccccc2)c2c3c(sc2n1)COC(C)(CC)C3 (stereo unspecified)	28	.	/	.	.	.
CN1C(=O)c2cc(NC(=O)c3ccc(F)cc3)ccc2OC[C@@H]2O[C@H](CC(=O)NC3CCC3)CC[C@@H]21	/	/	.	/	/	/
N#CC12COC3(CCCCC3C1(C#N)C#N)OC2=N (stereo unspecified)	.	.	.	.	/	/
COC(=O)c1ccc(-c2nc(CN3CCN(C(=O)c4ccco4)CC3)c(C)o2)cc1	/	.	.	.	/	/
O=C(CNS(=O)(=O)c1ccccc1)OCC(=O)c1ccccc1Cl	22	.	.	.	.	.
CC(=O)N(C)c1ccc(N=Nc2c(C)[nH]n(C(N)=S)c2=O)cc1	20	.	.	.	.	.
O=C1CCN(Cc2ccccc2)CCN1CCOc1ccccc1	17	.	.	.	.	21
CCn1c(C)nc2cc(C(=O)NNC(=S)Nc3ccccc3)ccc21	34	78	.	71	32	27
CN(C)C(=O)[C@@H]1[C@@H](CO)[C@@H]2Cn3c(ccc(C4=CCCC4)c3=O)[C@H]1N2CC1CCCC1	/	/	.	/	/	/
N#CC1=C(N)Oc2n[nH]c(-c3cccs3)c2C1c1cccs1 (stereo unspecified)	34	.	/	.	.	.
Cc1ccc(C)c(NC(=O)CSc2nc(N)c(NC(=O)c3cccs3)c(=O)[nH]2)c1	.	.	.	.	/	/
COc1ccc(CN2C[C@H](O)COC[C@H]3O[C@H](CC(=O)NCc4ccncn4)CC[C@@H]32)cc1	/	/	.	/	/	/
CC(=O)n1c2c(c3ccccc31)OC(N)=C(C#N)C2c1ccc(C(C)C)cc1 (stereo unspecified)	20	79	.	89	.	24
CN(C)C(CNC(=O)C1CCN(S(=O)(=O)c2cccc(C(F)(F)F)c2)CC1)c1ccccc1 (stereo unspecified)	40	.	.	.	.	.
COc1cccc(-c2ccc([C@H]3[C@H](CO)N(C(=O)C4CC4)C34CN(C(C)=O)C4)cc2)c1	/	/	.	/	/	/
Cc1cccc(C)c1NC(=O)CN(C)C(=O)c1cccc(S(=O)(=O)N2CCN(c3ccccc3)CC2)c1	.	.	.	.	/	/
COc1cc(SC)ccc1C(=O)Nc1nc2ccccc2[nH]1	99	84	105	100	97	92
COCCNC(=O)C[C@@H]1CC[C@@H](NC(=O)NC2CCCC2)[C@@H](CO)O1	/	/	.	/	/	/
COc1cccc(Cn2cccc(NC(=O)NCc3ccccc3)c2=O)c1	17.9	.	.	.	.	.
COc1ccc(CCN(/C=C2\Sc3ccccc3C2=O)C(C)=O)cc1OC	25	56	/	.	.	.
CO[C@@H]1CN(C)C(=O)c2cc(NC(=O)C3CCCCC3)ccc2OC[C@@H](C)NC[C@@H]1C	/	/	.	/	/	/
SMILES	HSP90 inh	TROY NFkB inh	LGR2 antag	TWEAK-Fn14 inh	HSP90 confirm	luciferase ctr
O=C(C[C@@H]1CC[C@H](NC(=O)c2cccnc2)[C@H](CO)O1)NCCN1CCCCC1	/	/	.	/	/	/
C#CCN(C[C@@H]1[C@@H](OC(=O)NCc2ccccc2F)[C@@H](OC(=O)NCc2ccccc2F)Cn2c(=O)n(CCCCCC)c(=O)n21)S(=O)(=O)c1ccc(C)cc1	/	.	.	.	/	/
CC=Cc1ccc2n(c1=O)C[C@@H]1[C@@H](CO)[C@H](C(=O)NCC)N(CC3CCOCC3)[C@H]21 (mixture of isomers)	/	/	.	/	/	/
Cc1ccc(N2Cc3ccccc3C2=O)cc1	31	.	.	53	37	28
Cc1cccc(N2C(=O)CC(N3CCC(c4nc5ccccc5[nH]4)CC3)C2=O)c1 (stereo unspecified)	.	.	/	.	/	/
Cc1cc(C(=O)CSc2nnc(-c3cccs3)n2Cc2ccccc2)c(C)n1C	.	.	/	.	/	/
O=C(Nc1ccc(Br)cn1)c1coc(=O)c(Br)c1	29.7	.	/	.	20.8	.
Cc1nnc(N2C(=O)C(=O)/C(=C(\O)c3ccc4c(c3)CC(C)O4)C2c2ccccc2)s1 (stereo unspecified)	26	57	.	.	17	26
CC1(C(=O)N2CCN(Cc3ccccc3Cl)CC2)CC1(Cl)Cl (stereo unspecified)	19	.	.	.	.	.
O=C(O)CC/C(=C\c1ccc(N2CCCC2)c([N+](=O)[O-])c1)c1nc2ccccc2s1	.	.	.	.	/	/
Cc1cc(C(F)(F)Cl)n2ncc(-c3ccccn3)c2n1	.	.	.	.	/	/
CN(C)c1ccc(C2Nc3cccc4cccc(c34)N2)cc1	42	.	.	.	37	.
COc1ccc(-c2cn3cc(C(=O)NN)ccc3n2)cc1	43	.	.	.	24	.
O=[N+]([O-])c1ccc(-c2ccc(C=Nc3cccc4ccccc34)o2)cc1	18	63	/	62	.	.
COC(=O)c1ccc2nc(C)cc(Nc3ccccc3C)c2c1	.	.	.	.	/	/
CN(C)C(=O)C[C@H]1C[C@H]2c3cc(NC(=O)C4CCC4)ccc3O[C@H]2[C@@H](CO)O1	/	/	.	/	/	/
CN(C)c1ccc(N=Nc2ccccc2C(=O)OCC(=O)N2CCCC2)cc1	.	.	.	.	/	/
N#CC1=C(N)SC(N)=C(C#N)C1c1ccnc2ccccc12	.	.	/	.	/	/
c1cc2cc(-c3c(-c4ccc5c(c4)OCO5)noc3-c3ccsc3)ccc2[nH]1	.	.	.	.	/	/
Cc1ccc(-c2csc(Nc3ccccn3)n2)cc1	19	.	81	82	26	17
O=C(N[C@@H](Cc1c[nH]c2ccccc12)C(=O)O)C1CCN(S(=O)(=O)c2cccs2)CC1	20	.	.	.	.	.
CCN1C(=O)CC(N2CCC(c3nc4ccccc4[nH]3)CC2)C1=O (stereo unspecified)	23.0	.	.	.	23.6	.
C[C@@H]1CN([C@H](C)CO)C(=O)c2cc(C#Cc3ccccc3)cnc2O[C@@H]1CN(C)C(=O)CN(C)C	/	/	.	/	/	/
O=[N+]([O-])c1c(Nc2ccccc2O)ccc2nonc12	.	.	.	.	/	/
Clc1ccc(CSc2nc3ccncc3[nH]2)cc1	26.8	.	.	.	64.0	44.9
C/C=C/c1ccc2c(c1)[C@@H]1[C@@H](CCN1C(=O)Cc1ccncc1)[C@@H](CO)N2C	/	/	.	/	/	/
COc1ccccc1C(=O)N(CCC1CCCN1C)c1nc2ccccc2s1 (stereo unspecified)	67	89	98	101	70	69
O=C(Nc1ccc(CN2CCOCC2)cc1)c1cc2ccccn2n1	44.7	69.2	78.1	86.9	61.5	41.2
O=C(Nc1ncccc1O)c1ccc(OCC2CCCO2)cc1 (stereo unspecified)	24	.	.	.	44	20
